# Experimental data: PubChem BioAssay (Tox21)
# Inconclusive results are not listed. Active and inactive are the calls of the source. Calls come from the whole dose curve; as a rule, active = well fitted cell-killing curve with a large enough effect in the repeat runs; inconclusive = weak or mixed curves; inactive = flat fitted curve, though single readings scatter.
# Experiment: qHTS RealTime-Glo MT Cell Viability Assay in HepG2 cells - 8 hour (AID 1224873); note: nearly all actives have a fitted effect of over 55% in size
# Conditions: RealTime-Glo luminescence; series mostly up to 76.8 µM
# Procedure, shortened: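 HepG2 cells (600/well) mixed with RealTime-Glo MT reagent, settled 5 h at 37 C/5% CO2 before compound addition. Nonlytic NanoLuc luminescence from viable-cell prosubstrate reduction read repeatedly during 40 h treatment at 37 C.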
row,SMILES,outcome
1,CN1CCC[C@@H]1Cc1c[nH]c2ccc(CCS(=O)(=O)c3ccccc3)cc12,inactive
2,O=Cc1ccc(F)c(Br)c1,inactive
3,Cc1ncc(CO)c(CN)c1O,inactive
4,N#CSCC(=O)O,inactive
5,CCCN(CCC)C(=O)C(CCC(=O)O)NC(=O)c1ccccc1 (stereo not drawn),inactive
6,CCN[C@H]1CN(CCCOC)S(=O)(=O)c2sc(S(N)(=O)=O)cc21,inactive
7,Cc1ccc(C=O)s1,inactive
8,COC(=O)C(C)O (stereo not drawn),inactive
9,CCOC(=O)NCCC[Si](OCC)(OCC)OCC,inactive
10,OCc1ccccc1O,inactive
11,O=C(C(Cl)Cl)N1CCOC12CCCCC2,inactive
12,CCN(CC)C(=O)N(CC)CC,inactive
13,O=C1CCCc2ccccc21,inactive
14,COc1ccccc1N1CCN(CCCNc2cc(=O)n(C)c(=O)n2C)CC1,inactive
15,CC(=O)O[C@H]1CC[C@@]2(C)C(=CC[C@@H]3[C@@H]2CC[C@]2(C)C(C(C)=O)=CC[C@@H]32)C1,inactive
16,FC(F)(F)C(F)(F)C(F)(F)C(F)(F)C(F)(F)C(F)(F)C(F)(F)C(F)(F)Br,inactive
17,Cn1cnc2c(F)c(Nc3ccc(Br)cc3Cl)c(C(=O)NOCCO)cc21,inactive
18,ClC(Cl)Cl,inactive
19,CCCOc1ccc2c(c1)CC[C@@H]1[C@@H]2CC[C@]2(C)C(OC)CC[C@@H]12 (stereo partly drawn),inactive
20,CCN(CC)CC1CCCCN1CC(=O)N1c2ccccc2C(=O)Nc2cccnc21 (stereo not drawn),inactive
21,O=C(Cl)c1cccc([N+](=O)[O-])c1,inactive
22,Cc1cc(NS(=O)(=O)c2ccc(N)cc2)nc(C)n1,inactive
23,CCCCCCC,inactive
